From PubChem BioAssay (EPA / NIEHS) come the findings set out here.

A short description of assay [1]: ATG_PPRE_CIS: Attagene CIS-FACTORIAL HepG2 Assay for human Peroxisome Proliferator-activated Response Element (PPRE) (AID 2282958). The settings on record: HepG2 PPRE cis-element reporter, Attagene transcription factor profiling; actives raise or lower the signal. The method, boiled down:
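HepG2, transient MRTU transfection (cis promoter elements, endogenous TFs). 24 h dosing. RNA → oligo(dT) RT → PCR → 6-FAM primer extension → HpaI digest → CE. Bidirectional fit vs DMSO.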

Assay [2] can be described thus: ATG_Sox_CIS: Attagene CIS-FACTORIAL HepG2 Assay for human SRY-box transcription factor (SOX) (AID 2282960). To be noted: HepG2 Attagene cis-factorial SOX reporter, mRNA; actives raise or lower the signal. The essentials: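 Endogenous factor activity in human liver HepG2 cells carrying transfected cis-regulated reporter units. RNA taken 24 h post-dose, reverse-transcribed, PCR-amplified and sized by capillary electrophoresis. Gain or loss of signal fitted relative to DMSO.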

In assay [3] the target is Transcription factor Sp1 (Homo sapiens) (UniProt P08047). As to the kind of experiment: ATG_Sp1_CIS: Attagene CIS-FACTORIAL HepG2 Assay for human Specificity Protein 1 (Sp1) (AID 2282961). To be noted: HepG2 Sp1 cis-reporter transcription, actives raise or lower the signal. The essentials:
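Transient MRTU-transfected HepG2, 24 h compound exposure. Total RNA → oligo(dT) RT → PCR of reporter → 6-FAM primer extension → HpaI digest → CE. Endpoint fitted both directions vs DMSO.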

Assay [4] can be described thus: ATG_SREBP_CIS: Attagene CIS-FACTORIAL HepG2 Assay for human Sterol Regulatory Element Binding (SREBP) (AID 2282962). To be noted: HepG2 Attagene cis-factorial SREBP reporter, mRNA; actives raise or lower the signal. The method, boiled down: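 Endogenous factor activity is measured in HepG2 through multiplexed reporter units under cis-element control. Following a 24 h incubation, reporter transcripts are reverse-transcribed, PCR-amplified and sized by capillary electrophoresis; activity is fitted in both directions relative to DMSO.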

Assay [5] has as its target Signal transducer and activator of transcription 3 (Homo sapiens) (UniProt P40763). As to the kind of experiment: ATG_STAT3_CIS: Attagene CIS-FACTORIAL HepG2 Assay for human Signal Transducer and Activator of Transcription 3 (STAT3) (AID 2282963). To be noted: HepG2, Attagene cis-factorial STAT3 reporter transcription; actives raise or lower the signal. The method, boiled down: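 Fluorescence intensity of 6-FAM-labelled reporter fragments, separated by capillary electrophoresis after RT-PCR, gave the signal. Cells were HepG2 transfected with cis-element reporter units and treated 24 h; fitting was bidirectional relative to DMSO.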

Assay [6] can be described thus: ATG_TA_CIS: Attagene CIS-FACTORIAL HepG2 Assay for human TA Basal Promoter (AID 2282964). To be noted: HepG2 Attagene CIS-factorial TA basal promoter reporter; actives raise or lower the signal. The essentials: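 Transfected HepG2, 24 h compound exposure; RNA → RT-PCR → FAM primer extension → HpaI cut → CE fluorescence. Gain/loss-of-signal fitted against DMSO negative control. Background-control readout.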

Assay [7] in a line: ATG_TCF_b_cat_CIS: Attagene CIS-FACTORIAL HepG2 Assay for human T-Cell-Factor with beta-catenin (TCF/b-cat) (AID 2282965). The settings on record: HepG2 TCF/beta-catenin cis-reporter transcription, actives raise or lower the signal. The method, boiled down: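 Cells of the HepG2 line carry transiently transfected reporter units whose promoters respond to endogenous factors. Twenty-four hours post-dosing, reporter mRNA induction is measured by fluorescent RT-PCR and capillary electrophoresis, with DMSO as baseline.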

A short description of assay [8]: ATG_TAL_CIS: Attagene CIS-FACTORIAL HepG2 Assay for human TAL Basal Promoter (AID 2282966).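 Further: background control endpoint measuring basal TAL promoter reporter mRNA not a specific factor.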 The settings on record: HepG2 Attagene cis-factorial TAL promoter reporter; actives raise or lower the signal. The method, boiled down:
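Basal-promoter background-control endpoint from a multiplexed HepG2 reporter panel. Cells were exposed 24 h, then reporter mRNA was read by RT-PCR/CE fluorescence and fitted in both directions relative to DMSO.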

The nature of assay [9]: ATG_TGFb_CIS: Attagene CIS-FACTORIAL HepG2 Assay for human Transforming Growth Factor (TGF) (AID 2282967). The settings on record: HepG2 Attagene CIS TGFb reporter, mRNA transcription; actives raise or lower the signal. The essentials:
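Readout: fluorescently labeled reporter cDNA fragments resolved by capillary electrophoresis after RT-PCR. Transfected HepG2 cells dosed for 24 h; endogenous TF activity at TGFB1-linked cis element; gain or loss fitted relative to DMSO.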

A short description of assay [10]: ATG_VDRE_CIS: Attagene CIS-FACTORIAL HepG2 Assay for human Vitamin D Receptor Element (VDRE) (AID 2282968). The settings on record: HepG2 VDRE cis-reporter transcription, actives raise or lower the signal. The method, boiled down:
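Compounds were applied for 24 h to HepG2 cells transfected with promoter-regulated reporter units. Total RNA was reverse-transcribed, and reporter amplicons were fluorescently labelled and sized by capillary electrophoresis.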

Assay [11] deals with X-box-binding protein 1 (Homo sapiens) (UniProt P17861). As to the kind of experiment: ATG_Xbp1_CIS: Attagene CIS-FACTORIAL HepG2 Assay for human X-box Binding Protein 1 (XBP1) (AID 2282972). The settings on record: HepG2 XBP1 cis-element reporter, Attagene multiplex; actives raise or lower the signal. The essentials:
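Multiplexed cis-reporter readout in transfected HepG2 liver cells. Exposure lasted 24 hours. Activity in either direction was fitted against DMSO as negative control and baseline.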

The target in assay [12] is Androgen receptor (Homo sapiens) (UniProt P10275). Nature of the assay: ATG_AR_TRANS: Attagene TRANS-FACTORIAL HepG2 Assay for human Androgen Receptor (AR) (AID 2282973; active means hit-call score of the fitted dose curve at least 0.9, where 1 is the maximum). The settings on record: HepG2 Attagene TRANS-FACTORIAL AR reporter transcription. The method, boiled down: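 HepG2 cells transiently transfected with AR-Gal4 chimera and GAL4-UAS reporter units; chemical exposure 24 h. Reporter mRNA quantified by RT-PCR with fluorescent labelling and capillary electrophoresis; gain-of-signal fitted against DMSO.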
Androgen receptor (Homo sapiens), sequence (P10275 whole entry, looked up, the tested form may be a part): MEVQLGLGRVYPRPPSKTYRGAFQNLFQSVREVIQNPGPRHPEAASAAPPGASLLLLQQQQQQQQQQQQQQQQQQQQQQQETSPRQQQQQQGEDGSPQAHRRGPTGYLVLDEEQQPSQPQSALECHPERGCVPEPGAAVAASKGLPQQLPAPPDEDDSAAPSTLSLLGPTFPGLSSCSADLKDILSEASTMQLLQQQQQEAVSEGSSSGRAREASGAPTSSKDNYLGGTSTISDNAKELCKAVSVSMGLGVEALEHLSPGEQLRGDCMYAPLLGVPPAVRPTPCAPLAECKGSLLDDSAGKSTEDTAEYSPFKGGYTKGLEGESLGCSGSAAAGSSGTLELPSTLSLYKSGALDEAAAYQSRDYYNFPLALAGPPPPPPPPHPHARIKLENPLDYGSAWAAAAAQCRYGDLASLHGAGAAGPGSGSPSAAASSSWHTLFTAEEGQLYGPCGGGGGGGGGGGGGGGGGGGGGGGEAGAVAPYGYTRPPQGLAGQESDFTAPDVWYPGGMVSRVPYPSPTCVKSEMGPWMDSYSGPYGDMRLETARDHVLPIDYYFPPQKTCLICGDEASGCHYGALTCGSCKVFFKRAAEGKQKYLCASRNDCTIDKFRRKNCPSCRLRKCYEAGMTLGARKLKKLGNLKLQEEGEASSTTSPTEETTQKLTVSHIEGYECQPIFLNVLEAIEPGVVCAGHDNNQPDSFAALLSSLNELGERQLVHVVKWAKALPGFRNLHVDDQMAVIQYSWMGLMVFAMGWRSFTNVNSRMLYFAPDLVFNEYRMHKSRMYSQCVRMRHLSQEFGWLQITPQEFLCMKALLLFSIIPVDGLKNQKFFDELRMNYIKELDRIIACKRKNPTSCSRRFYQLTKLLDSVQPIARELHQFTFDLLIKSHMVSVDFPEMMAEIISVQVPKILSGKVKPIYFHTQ

Assay [13] in a line: ATG_RORE_CIS: Attagene CIS-FACTORIAL HepG2 Assay for human RAR-related Orphan Receptor Element (RORE) (AID 2282959). To be noted: HepG2 Attagene cis-factorial RORE reporter, mRNA; actives raise or lower the signal. The method, boiled down: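 Transient MRTU transfection of human HepG2 liver cells (FuGene 6); 24 h compound exposure; TriZol RNA, oligo(dT) RT, PCR, FAM labeling, HpaI cut, CE fragment analysis. DMSO = negative control/baseline.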

The target in assay [14] is Nuclear receptor subfamily 1 group I member 3 (Homo sapiens) (UniProt Q14994). As to the kind of experiment: ATG_CAR_TRANS: Attagene TRANS-FACTORIAL HepG2 Assay for human Constitutive Androstane Receptor (CAR) (AID 2282969; active means hit-call score of the fitted dose curve at least 0.9, where 1 is the maximum;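 further: activators raise reporter mRNA above DMSO so AC50 marks induction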). The settings on record: HepG2 Attagene TRANS-FACTORIAL CAR reporter. The essentials: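 Transiently transfected HepG2, multiplex TRANS reporters (CAR-Gal4 chimera driving GAL4-UAS reporter). 24 h dosing. Readout: reporter transcript by RT-PCR + capillary electrophoresis, fluorescence intensity; positive direction vs DMSO.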
Nuclear receptor subfamily 1 group I member 3 (Homo sapiens), sequence (Q14994 whole entry, looked up, the tested form may be a part): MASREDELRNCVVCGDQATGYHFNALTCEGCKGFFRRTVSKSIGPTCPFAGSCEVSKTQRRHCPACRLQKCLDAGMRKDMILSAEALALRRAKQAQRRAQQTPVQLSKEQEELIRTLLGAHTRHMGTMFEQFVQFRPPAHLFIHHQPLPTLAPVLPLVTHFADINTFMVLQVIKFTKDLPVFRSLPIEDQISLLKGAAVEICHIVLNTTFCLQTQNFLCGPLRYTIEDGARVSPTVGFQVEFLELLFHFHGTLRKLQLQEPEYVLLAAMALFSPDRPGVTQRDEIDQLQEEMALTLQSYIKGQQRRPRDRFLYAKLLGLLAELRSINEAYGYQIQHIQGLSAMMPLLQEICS

The target in assay [15] is Estrogen receptor (Homo sapiens) (UniProt P03372). As to the kind of experiment: ATG_ERa_TRANS: Attagene TRANS-FACTORIAL HepG2 Assay for human Estrogen Receptor alpha (ERa) (AID 2282970; active means hit-call score of the fitted dose curve at least 0.9, where 1 is the maximum). The settings on record: HepG2 Attagene TRANS ERa GAL4 reporter, mRNA. The essentials:
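Gal4-fusion ERa transactivation, measured as reporter transcript level in transiently transfected HepG2 cells. Exposure 24 h; RT-PCR plus capillary electrophoresis with fluorescence detection.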

The nature of assay [16]: ATG_GAL4_TRANS: Attagene TRANS-FACTORIAL HepG2 Assay for GAL4 (Internal Marker) (AID 2282976; active means hit-call score of the fitted dose curve at least 0.9, where 1 is the maximum). The settings on record: HepG2 Attagene TRANS GAL4 internal marker reporter. The essentials:
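Background-control readout: GAL4-UAS reporter transcript in transiently transfected HepG2 cells after 24 h compound exposure. Measured by RT-PCR, 6-FAM primer extension, HpaI digest and capillary electrophoresis; gain-of-signal fit versus DMSO.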

A short description of assay [17]: ATG_M_19_TRANS: Attagene TRANS-FACTORIAL HepG2 Assay for M19 Transcription Factor (Internal Marker) (AID 2282974; active means hit-call score of the fitted dose curve at least 0.9, where 1 is the maximum). To be noted: HepG2 Attagene TRANS-FACTORIAL M19 internal marker reporter. The essentials:
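Fluorescence of 6-FAM-labelled reporter cDNA fragments, separated by capillary electrophoresis, served as the readout. These derived from HepG2 cells carrying transfected GAL4-UAS reporter units after 24 h dosing, with DMSO as negative control.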

Values joined by “and” are separate entries in the source; they are usually repeats but may differ in a detail not shown here. Identical values can stand only once. Records with an inconclusive call do not appear. Some compounds were tested as several samples or in several runs, with calls that do not always agree. Active and inactive are the calls of the source. How the source made its calls, unless noted: active means hit-call score of the fitted dose curve at least 0.9, where 1 is the maximum; inactive means score below 0.9.

Transcription factor Sp1 (Homo sapiens), sequence (P08047 whole entry, looked up): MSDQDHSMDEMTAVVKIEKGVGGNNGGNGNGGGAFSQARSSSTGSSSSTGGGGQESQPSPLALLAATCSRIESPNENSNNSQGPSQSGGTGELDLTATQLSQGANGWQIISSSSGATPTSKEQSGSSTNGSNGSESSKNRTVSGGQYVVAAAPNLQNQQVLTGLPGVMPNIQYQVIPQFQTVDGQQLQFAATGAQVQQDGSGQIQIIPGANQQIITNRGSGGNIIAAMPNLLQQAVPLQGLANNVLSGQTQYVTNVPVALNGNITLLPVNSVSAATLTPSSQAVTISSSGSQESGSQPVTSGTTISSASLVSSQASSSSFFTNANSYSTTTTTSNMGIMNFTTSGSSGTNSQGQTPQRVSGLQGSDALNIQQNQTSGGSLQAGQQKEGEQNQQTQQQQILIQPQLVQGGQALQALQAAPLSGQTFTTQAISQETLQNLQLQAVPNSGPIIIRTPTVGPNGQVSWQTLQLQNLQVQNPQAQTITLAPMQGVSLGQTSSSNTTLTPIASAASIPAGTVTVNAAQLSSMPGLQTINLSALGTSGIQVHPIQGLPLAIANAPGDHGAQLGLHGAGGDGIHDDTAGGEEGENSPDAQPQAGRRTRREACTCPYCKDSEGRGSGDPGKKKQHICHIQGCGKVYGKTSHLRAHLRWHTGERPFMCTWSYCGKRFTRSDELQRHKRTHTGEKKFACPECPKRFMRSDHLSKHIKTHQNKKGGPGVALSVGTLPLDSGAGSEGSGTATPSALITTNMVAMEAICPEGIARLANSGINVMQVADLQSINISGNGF
Estrogen receptor (Homo sapiens), sequence (P03372 whole entry, looked up, the tested form may be a part): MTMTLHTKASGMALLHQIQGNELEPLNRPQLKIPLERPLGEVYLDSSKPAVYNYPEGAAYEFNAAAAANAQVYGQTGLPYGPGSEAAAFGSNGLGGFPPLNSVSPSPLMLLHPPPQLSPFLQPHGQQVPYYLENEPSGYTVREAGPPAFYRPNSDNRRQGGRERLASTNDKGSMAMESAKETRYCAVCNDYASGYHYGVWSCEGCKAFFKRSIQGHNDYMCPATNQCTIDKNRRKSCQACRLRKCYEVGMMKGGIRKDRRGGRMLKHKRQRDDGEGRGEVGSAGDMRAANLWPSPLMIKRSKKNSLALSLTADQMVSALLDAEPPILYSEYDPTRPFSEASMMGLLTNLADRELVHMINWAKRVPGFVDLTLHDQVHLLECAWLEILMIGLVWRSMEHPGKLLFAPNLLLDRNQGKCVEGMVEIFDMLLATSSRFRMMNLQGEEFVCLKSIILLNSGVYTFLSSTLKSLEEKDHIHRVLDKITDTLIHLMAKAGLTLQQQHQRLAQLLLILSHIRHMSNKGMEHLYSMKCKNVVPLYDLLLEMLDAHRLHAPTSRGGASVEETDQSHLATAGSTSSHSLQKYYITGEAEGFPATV
Signal transducer and activator of transcription 3 (Homo sapiens), sequence (P40763 whole entry, looked up, the tested form may be a part): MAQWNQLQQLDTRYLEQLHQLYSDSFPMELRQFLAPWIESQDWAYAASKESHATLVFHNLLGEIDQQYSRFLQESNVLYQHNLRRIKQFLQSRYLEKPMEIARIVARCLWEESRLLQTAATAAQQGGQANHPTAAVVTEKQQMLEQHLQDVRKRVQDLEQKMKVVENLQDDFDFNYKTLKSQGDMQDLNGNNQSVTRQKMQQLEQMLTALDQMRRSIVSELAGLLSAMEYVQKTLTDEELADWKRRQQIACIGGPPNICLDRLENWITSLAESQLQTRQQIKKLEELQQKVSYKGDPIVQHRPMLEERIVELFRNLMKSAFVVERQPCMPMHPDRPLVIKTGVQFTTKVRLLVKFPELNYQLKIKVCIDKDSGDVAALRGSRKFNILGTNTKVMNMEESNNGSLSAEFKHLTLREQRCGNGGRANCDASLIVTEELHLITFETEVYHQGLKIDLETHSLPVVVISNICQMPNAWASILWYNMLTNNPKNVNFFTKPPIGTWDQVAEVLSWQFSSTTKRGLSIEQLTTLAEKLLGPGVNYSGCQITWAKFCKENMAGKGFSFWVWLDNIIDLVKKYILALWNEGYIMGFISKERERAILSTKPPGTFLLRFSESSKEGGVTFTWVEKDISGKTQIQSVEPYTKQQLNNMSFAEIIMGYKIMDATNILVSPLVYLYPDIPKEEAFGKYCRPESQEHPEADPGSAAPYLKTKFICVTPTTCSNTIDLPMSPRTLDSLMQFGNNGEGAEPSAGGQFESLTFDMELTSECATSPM
X-box-binding protein 1 (Homo sapiens), sequence (P17861 whole entry, looked up): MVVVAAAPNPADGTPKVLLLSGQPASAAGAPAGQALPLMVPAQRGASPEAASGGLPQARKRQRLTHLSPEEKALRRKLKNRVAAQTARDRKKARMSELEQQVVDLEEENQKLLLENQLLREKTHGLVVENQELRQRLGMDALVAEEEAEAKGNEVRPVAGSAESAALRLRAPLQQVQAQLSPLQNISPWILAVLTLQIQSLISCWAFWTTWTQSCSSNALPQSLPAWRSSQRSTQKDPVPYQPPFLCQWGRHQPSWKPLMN

For the compound `C=CC(=O)NCNC(=O)C=C`, the call in assay [1], in assay [2], in assay [3], in assay [4], in [5] and in assay [6] was inactive. Besides, the call in assay [7], in assay [8], in assay [9], in assay [10], in assay [11] and in assay [12] was inactive.

Regarding `O=C(NC(=O)c1c(F)cccc1F)Nc1cc(Cl)c(OC(F)(F)C(F)F)c(Cl)c1`, the compound was called inactive in assay [1], in assay [13], in assay [2], in [3], in assay [4] and in [5]. For the same compound, the compound was classed as inactive in assay [6], in [7], in [8], in [9], in assay [14] and in assay [15]. For the same compound, the compound was called inactive in assay [12] and in assay [16].

Usually AC50 stands for the midpoint of the concentration-response curve, whichever way the signal moves. Turning to `ClC1=C(Cl)[C@]2(Cl)[C@@H]3[C@@H](Cl)[C@H]4O[C@H]4[C@@H]3C1(Cl)C2(Cl)Cl`, the outcome in [1], in [13], in [2], in [5], in [6] and in assay [7] was inactive. The result in assay [8], in assay [9], in [10] and in assay [15] was inactive. The AC50 was 26.7 µM (active) in assay [3] and 51.4 µM (active) in assay [4].

Consider `C[C@]12CCC(=O)C=C1CC[C@@H]1[C@@H]2CC[C@@]2(C)[C@H]1CC[C@]2(C)O`, for which the compound was classed as inactive in assay [1], in assay [13], in [2], in assay [3], in assay [4] and in assay [5]. Moreover, the compound was called inactive in assay [6], in assay [7], in assay [8], in assay [9], in assay [10] and in [14]. The call in assay [11], in [17] and in assay [16] was inactive. For the same compound, the AC50 in [4] is 57.5 µM (active) and 45.9 µM (active) and 62.4 µM (active); in assay [7], 55.7 µM (active) and 15.9 µM (active); in assay [10], 18.2 µM (active).

As for `Cc1cc(-c2ccc(N)c(C)c2)ccc1N`, the outcome in [13], in assay [2], in assay [3], in assay [4], in assay [5] and in assay [6] was inactive. The compound was classed as inactive in assay [7], in assay [8], in assay [9], in assay [10], in [14] and in assay [11]. Besides, the result in assay [17] and in assay [16] was inactive. In assay [15], the AC50 was 8.74 µM (active) and 6.68 µM (active).

As to `C1CC2OC2CC1C1CO1` (stereo unspecified), the outcome in assay [1], in assay [13], in assay [2], in assay [3], in [4] and in assay [5] was inactive. Further, the compound was called inactive in assay [6], in assay [7], in [8], in assay [9], in [10] and in assay [11]. The outcome in assay [17] was inactive.

On to `Oc1ccc(Cl)cc1Cl`, for which the compound was called inactive in assay [1], in assay [13], in assay [2], in assay [3], in assay [4] and in assay [5]. The call in [6], in [7], in assay [8], in assay [9] and in assay [10] was inactive. Moreover, the AC50 in assay [15] was 64 µM (active).
